The values below come from PubChem BioAssay (EPA / NIEHS).

As a reminder, the AC50 is the concentration at which the activity in the assay is half-maximal.

Calls of active or inactive are those of the source. How the source made its calls: active means hit-call score of the fitted dose curve at least 0.9, where 1 is the maximum; inactive means score below 0.9.

Read-out in assay [1]: TIMP metallopeptidase inhibitor 1 (TIMP1), TIMP1 (gene 7076)
In words: BSK_hDFCGF_TIMP1: BioMAP Diversity Plus: hDFCGF Assay for TIMP metallopeptidase inhibitor 1 (TIMP1) Biomarker Activity (AID 2283062). The settings on record: primary human foreskin fibroblasts; actives raise or lower the signal. The method, boiled down:
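Bidirectional curve fitting against DMSO baseline yielded this endpoint, based on ELISA detection of TIMP-1 in primary human foreskin fibroblasts exposed to compound for 24 h.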

Read-out in assay [2]: Monokine induced gamma interferon (MIG), CXCL9 (gene 4283)
In words: BSK_hDFCGF_MIG: BioMAP Diversity Plus: hDFCGF Assay for Monokine induced gamma interferon (MIG) Biomarker Activity (AID 2283063). The note with it: primary human foreskin fibroblasts; actives raise or lower the signal. A digest of the protocol:
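Endpoint derived by bidirectional fitting relative to DMSO; MIG quantified via ELISA in primary human foreskin fibroblasts harvested 24 h after dosing.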

Read-out in assay [3]: Matrix Metallopeptidase 1 (MMP1), MMP1 (gene 4312)
In words: BSK_hDFCGF_MMP1: BioMAP Diversity Plus: hDFCGF Assay for Matrix Metallopeptidase 1 (MMP1) Biomarker Activity (AID 2283064). The settings on record: primary human foreskin fibroblasts; actives raise or lower the signal. A digest of the protocol:
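Primary human foreskin fibroblasts in the hDFCGF system were dosed with test chemical, and MMP1 was measured by ELISA 24 h later. Values come from bidirectional curve fitting against the DMSO baseline.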

Read-out in assay [4]: Vascular cell adhesion molecule 1 (VCAM1), VCAM1 (gene 7412)
Kind of assay: BSK_hDFCGF_VCAM1: BioMAP Diversity Plus: hDFCGF Assay for Vascular cell adhesion molecule 1 (VCAM1) Biomarker Activity (AID 2283065).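 On AC50: VCAM-1 protein level quantified by ELISA after 24 h chemical exposure.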 The settings on record: primary human foreskin fibroblasts; actives raise or lower the signal. A digest of the protocol: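 Measured after 24 h chemical treatment of primary human skin fibroblasts, VCAM-1 was detected by ELISA and concentration-response analysed in both directions versus DMSO vehicle.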

Read-out in assay [5]: Plasminogen activator inhibitor-1 (PAI1), SERPINE1 (gene 5054)
In words: BSK_hDFCGF_PAI1: BioMAP Diversity Plus: hDFCGF Assay for Plasminogen activator inhibitor-1 (PAI1) Biomarker Activity (AID 2283066). The settings on record: primary human foreskin fibroblasts; actives raise or lower the signal. A digest of the protocol: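 Primary dermal fibroblasts (human foreskin), hDFCGF system; compound 24 h; PAI-1 by ELISA; bidirectional fit vs DMSO control.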

Read-out in assay [6]: Intercellular Adhesion Molecule 1 (ICAM1), ICAM1 (gene 3383)
In words: BSK_KF3CT_ICAM1: BioMAP Diversity Plus: KF3CT Assay for Intercellular Adhesion Molecule 1 (ICAM1) Biomarker Activity (AID 2283067). The note with it: primary human keratinocytes with fibroblasts; actives raise or lower the signal. The method, boiled down:
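Bidirectional curve fitting against a DMSO baseline was applied to ICAM-1 ELISA signal from primary human skin co-cultures harvested 24 h after treatment, with SRB staining of parallel wells for overt cytotoxicity.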

Read-out in assay [7]: Interferon-gamma inducible Protein 10 (IP10), CXCL10 (gene 3627)
Kind of assay: BSK_KF3CT_IP10: BioMAP Diversity Plus: KF3CT Assay for Interferon-gamma inducible Protein 10 (IP10) Biomarker Activity (AID 2283068). The note with it: primary human keratinocytes with fibroblasts; actives raise or lower the signal. The method, boiled down: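 ELISA read-out of IP-10 after 24 h chemical dosing of human skin primary co-culture (keratinocytes, foreskin fibroblasts). Gain or loss of signal relative to DMSO, bidirectional curve fit.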

Assay [8] is described as follows: BSK_KF3CT_SRB: Viability Assessment in the BioMAP Diversity Plus: KF3CT Assay (AID 2283069).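 Further: total protein by sulforhodamine B staining as a cytotoxicity measure; read 24 h after compound addition.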 The note with it: primary human keratinocytes with fibroblasts. A digest of the protocol: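 Human primary keratinocyte plus foreskin fibroblast co-culture exposed to chemicals for 24 h. Total protein measured by 0.1% sulforhodamine B staining after 10% TCA fixation, read at 560 nm; bidirectional fitting versus DMSO baseline.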

Read-out in assay [9]: Interleukin-1 alpha (IL1a), IL1A (gene 3552)
In words: BSK_KF3CT_IL1a: BioMAP Diversity Plus: KF3CT Assay for Interleukin-1 alpha (IL1a) Biomarker Activity (AID 2283070). The note with it: primary human keratinocytes with fibroblasts; actives raise or lower the signal. The method, boiled down:
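Human keratinocyte plus foreskin fibroblast primary co-culture, sampled 24 h after chemical dosing. IL-1a measured by ELISA; responses fitted bidirectionally against DMSO baseline (negative control), so gain or loss of signal both count.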

Read-out in assay [10]: TIMP metallopeptidase inhibitor 2 (TIMP2), TIMP2 (gene 7077)
In words: BSK_KF3CT_TIMP2: BioMAP Diversity Plus: KF3CT Assay for TIMP metallopeptidase inhibitor 2 (TIMP2) Biomarker Activity (AID 2283071). The note with it: primary human keratinocytes with fibroblasts; actives raise or lower the signal. The method, boiled down:
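Cells: human keratinocytes co-cultured with foreskin fibroblasts. Treat with chemical, 24 h. Measure TIMP-2 by ELISA; fit curves bidirectionally vs DMSO baseline.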

Read-out in assay [11]: Transforming growth factor beta 1 (TGFb1), TGFB1 (gene 7040)
In words: BSK_KF3CT_TGFb1: BioMAP Diversity Plus: KF3CT Assay for Transforming growth factor beta 1 (TGFb1) Biomarker Activity (AID 2283072). The settings on record: primary human keratinocytes with fibroblasts; actives raise or lower the signal. A digest of the protocol:
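Primary human skin cells (keratinocytes, foreskin fibroblasts) were co-cultured, exposed to test chemical and sampled at 24 h. TGF-b1 levels were measured by ELISA and fitted bidirectionally relative to DMSO.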

Read-out in assay [12]: C-C motif chemokine 2 (Homo sapiens) (UniProt P13500)
In words: BSK_KF3CT_MCP1: BioMAP Diversity Plus: KF3CT Assay for Monocyte Chemoattractant Protein 1 (MCP1/CCL2) Biomarker Activity (AID 2283073). The note with it: primary human keratinocytes with fibroblasts; actives raise or lower the signal. The method, boiled down: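 Biomarker MCP-1 is measured by ELISA in primary human keratinocytes co-cultured with foreskin fibroblasts, 24 h after chemical treatment; DMSO serves as the negative control and activity baseline.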

Read-out in assay [13]: Matrix Metallopeptidase 9 (MMP9), MMP9 (gene 4318)
Kind of assay: BSK_KF3CT_MMP9: BioMAP Diversity Plus: KF3CT Assay for Matrix Metallopeptidase 9 (MMP9) Biomarker Activity (AID 2283074). The settings on record: primary human keratinocytes with fibroblasts; actives raise or lower the signal. The method, boiled down:
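Keratinocyte plus foreskin fibroblast human primary skin co-culture was dosed with chemical and MMP-9 was quantified by ELISA 24 h later. Bidirectional curve fitting used DMSO as negative control and activity baseline.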

Read-out in assay [14]: urokinase plasminogen activator (uPA), PLAU (gene 5328)
Kind of assay: BSK_KF3CT_uPA: BioMAP Diversity Plus: KF3CT Assay for urokinase plasminogen activator (uPA) Biomarker Activity (AID 2283075). The note with it: primary human keratinocytes with fibroblasts; actives raise or lower the signal. A digest of the protocol: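 Human keratinocyte plus foreskin fibroblast primary co-culture exposed to chemical for 24 h. uPA levels were quantified by ELISA, and activity was fitted bidirectionally against a DMSO negative-control baseline.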

Read-out in assay [15]: CD40, CD40 (gene 958)
Kind of assay: BSK_LPS_CD40: BioMAP Diversity Plus: LPS Assay for CD40 Biomarker Activity (AID 2283076). The settings on record: primary human HUVEC with PBMC; actives raise or lower the signal. A digest of the protocol:
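Using a multiplexed primary human co-culture (umbilical vein endothelium plus PBMC), CD40 was read by ELISA 24 h after dosing, with cytotoxicity tracked by sulforhodamine B staining of parallel cultures and activity fitted bidirectionally versus DMSO.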

Read-out in assay [16]: E-selectin (Homo sapiens) (UniProt P16581)
Kind of assay: BSK_LPS_Eselectin: BioMAP Diversity Plus: LPS Assay for Eselectin Biomarker Activity (AID 2283077). The note with it: primary human HUVEC with PBMC; actives raise or lower the signal. A digest of the protocol: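 Dose chemical onto LPS-driven HUVEC/PBMC co-culture; after 24 h, run ELISA for E-selectin; fit up- and down-going responses relative to DMSO control.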

Read-out in assay [17]: Interleukin-8 (IL8), CXCL8 (gene 3576)
In words: BSK_LPS_IL8: BioMAP Diversity Plus: LPS Assay for Interleukin-8 (IL8) Biomarker Activity (AID 2283078). The settings on record: primary human HUVEC with PBMC; actives raise or lower the signal. The method, boiled down: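 In this LPS system, chemical-treated human umbilical vein endothelium/PBMC co-cultures were harvested at 24 h for IL-8 ELISA.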

Assay [18] in a line: BSK_LPS_SRB: Viability Assessment in the BioMAP Diversity Plus: LPS Assay (AID 2283079).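 Further: total protein by sulforhodamine B absorbance as a cytotoxicity measure; measured one day after compound addition.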 The settings on record: primary human HUVEC with PBMC. A digest of the protocol:
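Cytotoxicity endpoint in human endothelial–PBMC co-culture: 24 h exposure, then SRB (0.1%) staining, 560 nm read.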

Read-out in assay [19]: Interleukin-1 alpha (IL1a), IL1A (gene 3552)
In words: BSK_LPS_IL1a: BioMAP Diversity Plus: LPS Assay for Interleukin-1 alpha (IL1a) Biomarker Activity (AID 2283080). The note with it: primary human HUVEC with PBMC; actives raise or lower the signal. A digest of the protocol: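 Primary human HUVEC and PBMC co-culture stimulated with LPS is dosed and harvested at 24 h. Both increases and decreases in ELISA-measured IL-1a are scored relative to DMSO.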

Read-out in assay [20]: Monocyte Chemoattractant Protein-1 (MCP1), CCL2 (gene 6347)
Kind of assay: BSK_LPS_MCP1: BioMAP Diversity Plus: LPS Assay for Monocyte Chemoattractant Protein-1 (MCP1) Biomarker Activity (AID 2283081). The note with it: primary human HUVEC with PBMC; actives raise or lower the signal. The method, boiled down: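 Values derive from bidirectional fitting against DMSO of ELISA-measured MCP-1 in a human primary endothelial and mononuclear cell co-culture, 24 h after chemical addition under LPS activation.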

Sequence of E-selectin (Homo sapiens) (P16581 whole entry, looked up): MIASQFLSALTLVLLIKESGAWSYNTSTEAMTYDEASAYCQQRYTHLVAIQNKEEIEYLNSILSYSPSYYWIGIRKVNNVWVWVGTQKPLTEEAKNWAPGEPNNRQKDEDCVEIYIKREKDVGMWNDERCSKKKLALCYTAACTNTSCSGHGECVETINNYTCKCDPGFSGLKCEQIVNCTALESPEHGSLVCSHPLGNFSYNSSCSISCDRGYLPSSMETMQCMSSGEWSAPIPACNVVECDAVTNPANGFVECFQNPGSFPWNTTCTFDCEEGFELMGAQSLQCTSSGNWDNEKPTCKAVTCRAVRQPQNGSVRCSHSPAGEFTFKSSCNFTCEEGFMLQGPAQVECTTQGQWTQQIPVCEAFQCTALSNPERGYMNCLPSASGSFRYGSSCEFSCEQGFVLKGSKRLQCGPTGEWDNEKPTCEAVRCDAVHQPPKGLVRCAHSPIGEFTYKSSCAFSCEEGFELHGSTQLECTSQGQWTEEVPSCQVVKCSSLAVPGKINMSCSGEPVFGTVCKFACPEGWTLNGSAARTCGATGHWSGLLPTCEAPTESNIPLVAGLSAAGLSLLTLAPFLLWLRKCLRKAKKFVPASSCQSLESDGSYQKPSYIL

`Nc1ccc([N+](=O)[O-])cc1`: the result in assay [1], in assay [2], in assay [3], in assay [4], in assay [5] and in assay [6] was inactive. In addition, the result in assay [7], in [8], in [9], in assay [10], in assay [11] and in [12] was inactive. In addition, the outcome in [13], in assay [14], in [15], in [16], in assay [17] and in [18] was inactive. For the same molecule, the outcome in assay [19] and in assay [20] was inactive.
Regarding `COC(=O)c1ccccc1N`, the result in assay [1], in assay [2], in [3], in assay [4], in [6] and in assay [7] was inactive. Also, the result in assay [8], in [9], in assay [10], in [11], in [12] and in assay [13] was inactive. In addition, the result in assay [14], in assay [15], in [16], in [17], in assay [18] and in assay [19] was inactive.
On to `CCCCCOC(=O)c1ccccc1C(=O)OCCCCC`, for which the outcome in assay [1], in [2], in [3], in [5], in assay [6] and in [7] was inactive. The outcome in [8], in assay [9], in assay [10], in [11], in assay [12] and in [13] was inactive. The outcome in assay [14], in assay [19] and in [20] was inactive. Also, the AC50 in assay [4] is 4.45 µM (active); in assay [15], 20 µM (active); in assay [16], 31.7 µM (active); in [17], 20 µM (active).
